Data reported in the supplement of paper PMC6555819.

Tests used:
Test in all cases: PBM binding z-score (relative to random genomic background probes); higher = stronger binding; sequences stand for … in GC…GCGATTGACAGCGTAGAATGAAGG
[1] = system: PPARg:RXRa DBDmut IVT, anti-RXR (DBD mutation: RXRa K156A/R161A, NR concentration 270 nM, RXRa partner concentration 90 nM)
Procedure, shortened: (§1)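 Binding buffer was PBS pH 7.4 with 2% milk, 0.02% Triton X-100, 1 mM DTT, 0.2 mg/mL BSA and 0.4 mg/ml salmon testes DNA. In it, ligand-free nuclear receptor dimers were incubated 1 h on custom Agilent 4×180K protein-binding microarrays carrying double-stranded probes. Antibodies against each partner (one per run) detected binding, and z-scores were calculated against random background probes after regression normalization of scanned fluorescence.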

[2] = system: PPARg:RXRa IVT, anti-PPARg (NR concentration 270 nM, RXRa partner concentration 90 nM)
Procedure, shortened: as §1

[3] = system: PPARg homodimer (NR concentration 180 nM)
Procedure, shortened: as §1

[4] = system: PXR homodimer (NR concentration 270 nM)
Procedure, shortened: as §1

[5] = system: RARa:RXR (NR concentration 270 nM, RXRa partner concentration 90 nM)
Procedure, shortened: as §1

[6] = system: RARa homodimer (NR concentration 270 nM)
Procedure, shortened: as §1

[7] = system: RARb:RXRa (NR concentration 270 nM, RXRa partner concentration 90 nM)
Procedure, shortened: as §1

[8] = system: RARb homodimer (NR concentration 270 nM)
Procedure, shortened: as §1

[9] = system: RARg:RXRa (NR concentration 270 nM, RXRa partner concentration 90 nM)
Procedure, shortened: as §1

[10] = system: RARg homodimer (NR concentration 270 nM)
Procedure, shortened: as §1

[11] = system: RXRa DBDmut IVT, anti-RXR (DBD mutation: RXRa K156A/R161A, NR concentration 90 nM)
Procedure, shortened: as §1

[12] = system: RXRa homodimer (NR concentration 180 nM)
Procedure, shortened: as §1

[13] = system: THRa:RXRa (NR concentration 90 nM, RXRa partner concentration 90 nM)
Procedure, shortened: as §1

[14] = system: THRa homodimer (NR concentration 90 nM)
Procedure, shortened: as §1

[15] = system: VDR homodimer (NR concentration 270 nM)
Procedure, shortened: as §1

[16] = system: PXR:RXRa (NR concentration 270 nM, RXRa partner concentration 90 nM)
Procedure, shortened: as §1

TCGAGTAGGTTACGCGGGCATTCAGGGATGAAGA gave a PBM binding z-score [1] of 2.91, a PBM binding z-score [2] of 3.32 and a PBM binding z-score [3] of 0.356. For the same sequence, the PBM binding z-score [4] was -0.508, the PBM binding z-score [5] was 0.641 and the PBM binding z-score [6] was -0.865. It also gave a PBM binding z-score [7] of 0.946, a PBM binding z-score [8] of 0.619 and a PBM binding z-score [9] of 0.799. It also gave a PBM binding z-score [10] of 0.653, a PBM binding z-score [11] of -0.0929 and a PBM binding z-score [12] of 0.864. The PBM binding z-score [13] was 0.97, the PBM binding z-score [14] was -0.444 and the PBM binding z-score [15] was -0.617.

CTATGTAGGTTAAGGAGGTCATTCAGTTTGAAAG showed a PBM binding z-score [1] of 7, a PBM binding z-score [2] of 7.07 and a PBM binding z-score [3] of 2.9. For the same sequence, the PBM binding z-score [16] was 5.67, the PBM binding z-score [4] was 12 and the PBM binding z-score [5] was 4.51. The PBM binding z-score [6] was 0.704, the PBM binding z-score [8] was 3.79 and the PBM binding z-score [9] was 3.89. For the same sequence, the PBM binding z-score [10] was 3.37, the PBM binding z-score [11] was 1.97 and the PBM binding z-score [12] was 4.07. The PBM binding z-score [13] was 3.68, the PBM binding z-score [14] was 1.59 and the PBM binding z-score [15] was 4.47.

CTATGTAGCTTAAGGGGGTCATTCAGTTTGAAAG was tested, and the PBM binding z-score [1] was 2.86, the PBM binding z-score [2] was 4.78 and the PBM binding z-score [3] was 3.12. The PBM binding z-score [16] was 5.52, the PBM binding z-score [4] was 10 and the PBM binding z-score [5] was 5.18. It also gave a PBM binding z-score [6] of 1.84, a PBM binding z-score [7] of 3.33 and a PBM binding z-score [8] of 3.58. It also gave a PBM binding z-score [9] of 4.42, a PBM binding z-score [10] of 3.15 and a PBM binding z-score [11] of 2.56. It also gave a PBM binding z-score [12] of 5.27, a PBM binding z-score [13] of 3.69 and a PBM binding z-score [14] of 2.41. The PBM binding z-score [15] was 6.05.

In the case of CCGAGTAGGTTACGGGGGGGCATTCAGTGCGAAT, the PBM binding z-score [1] is reported as 5.07, the PBM binding z-score [2] is reported as 5.61 and the PBM binding z-score [3] is reported as 4.19. For the same sequence, the PBM binding z-score [16] was 5.79, the PBM binding z-score [4] was 7.32 and the PBM binding z-score [5] was 4.18. The PBM binding z-score [6] was 2.21, the PBM binding z-score [8] was 3.09 and the PBM binding z-score [9] was 4.41. For the same sequence, the PBM binding z-score [10] was 4.19, the PBM binding z-score [11] was 2.7 and the PBM binding z-score [12] was 2.73. It also gave a PBM binding z-score [13] of 4.4, a PBM binding z-score [14] of 3.04 and a PBM binding z-score [15] of 4.76.

Work on CCGAGTAAGTTACGAGGGGGCATTCAGTGCGAAT yielded a PBM binding z-score [1] of 0.778, a PBM binding z-score [2] of 0.899 and a PBM binding z-score [3] of 0.949. It also gave a PBM binding z-score [4] of 4.68, a PBM binding z-score [5] of 2.13 and a PBM binding z-score [6] of 0.219. The PBM binding z-score [7] was 1.09, the PBM binding z-score [8] was 1.29 and the PBM binding z-score [9] was 1.47. It also gave a PBM binding z-score [10] of 0.902, a PBM binding z-score [11] of 1.57 and a PBM binding z-score [12] of 1.31. The PBM binding z-score [13] was 2.32, the PBM binding z-score [14] was 0.139 and the PBM binding z-score [15] was 2.59.

Sequence TCGAGTAGGTTACTGGGGCATTCAGGGATGAAGA has a PBM binding z-score [1] of 5.34, a PBM binding z-score [2] of 6.18 and a PBM binding z-score [3] of 0.888. For the same sequence, the PBM binding z-score [4] was -0.522, the PBM binding z-score [5] was 0.925 and the PBM binding z-score [6] was -0.357. The PBM binding z-score [7] was 1.08, the PBM binding z-score [8] was 0.974 and the PBM binding z-score [9] was 0.621. For the same sequence, the PBM binding z-score [10] was 0.564, the PBM binding z-score [11] was 0.0231 and the PBM binding z-score [12] was 0.761. The PBM binding z-score [13] was 1.83, the PBM binding z-score [14] was -0.116 and the PBM binding z-score [15] was -0.285.

Sequence CCGAGTTGGTTACGAGGGGGCATTCAGTGCGAAT has a PBM binding z-score [1] of 0.938, a PBM binding z-score [2] of 1.51 and a PBM binding z-score [3] of 1.98. For the same sequence, the PBM binding z-score [16] was 3.41, the PBM binding z-score [4] was 7.65 and the PBM binding z-score [5] was 2.14. For the same sequence, the PBM binding z-score [6] was 0.677, the PBM binding z-score [7] was 1.31 and the PBM binding z-score [8] was 1.81. It also gave a PBM binding z-score [9] of 1.91, a PBM binding z-score [10] of 1.44 and a PBM binding z-score [11] of 2.58. The PBM binding z-score [12] was 1.02, the PBM binding z-score [13] was 2.46 and the PBM binding z-score [14] was 0.911. It also gave a PBM binding z-score [15] of 4.2.

For CTATGTAGGTTAAAGGGGTCATTCAGTTTGAAAG, the PBM binding z-score [1] was 7.95, the PBM binding z-score [2] was 7.63 and the PBM binding z-score [3] was 7.13. It also gave a PBM binding z-score [4] of 13, a PBM binding z-score [6] of 1.99 and a PBM binding z-score [7] of 3.87. It also gave a PBM binding z-score [8] of 4.23, a PBM binding z-score [9] of 5.28 and a PBM binding z-score [10] of 4.06. It also gave a PBM binding z-score [11] of 2.87, a PBM binding z-score [12] of 6.56 and a PBM binding z-score [13] of 3.91. The PBM binding z-score [14] was 1.29 and the PBM binding z-score [15] was 6.99.

With CCGAGTAGGTCACGAGGGGGCATTCAGTGCGAAT the PBM binding z-score [1] was 6.96, the PBM binding z-score [2] was 7.42 and the PBM binding z-score [3] was 2.44. For the same sequence, the PBM binding z-score [4] was 4.34, the PBM binding z-score [5] was 4.38 and the PBM binding z-score [6] was 1.07. It also gave a PBM binding z-score [7] of 4.58, a PBM binding z-score [8] of 4.35 and a PBM binding z-score [9] of 6.3. For the same sequence, the PBM binding z-score [10] was 6.32, the PBM binding z-score [11] was 2.29 and the PBM binding z-score [12] was 5.11. It also gave a PBM binding z-score [13] of 4.54, a PBM binding z-score [14] of 0.959 and a PBM binding z-score [15] of 3.61.

CCGAGTAGGTTACGAGGGGGCTTTCAGTGCGAAT was tested, and the PBM binding z-score [1] was 4.79, the PBM binding z-score [2] was 4.3 and the PBM binding z-score [3] was 0.789. The PBM binding z-score [16] was 2.01, the PBM binding z-score [4] was 0.241 and the PBM binding z-score [5] was 1.55. For the same sequence, the PBM binding z-score [6] was -0.415, the PBM binding z-score [7] was 1.41 and the PBM binding z-score [8] was 0.961. For the same sequence, the PBM binding z-score [9] was 1.85, the PBM binding z-score [10] was 1.36 and the PBM binding z-score [11] was 0.879. For the same sequence, the PBM binding z-score [12] was 1.08, the PBM binding z-score [13] was 2.33 and the PBM binding z-score [14] was 0.299. The PBM binding z-score [15] was 0.538.

For CTATGTAGGTTAAGGGGGTTATTCAGTTTGAAAG, the PBM binding z-score [1] was 6.94, the PBM binding z-score [2] was 7.29 and the PBM binding z-score [3] was 2.61. The PBM binding z-score [16] was 3.46, the PBM binding z-score [4] was 5.03 and the PBM binding z-score [6] was 1.62. The PBM binding z-score [7] was 2.24, the PBM binding z-score [8] was 2.15 and the PBM binding z-score [9] was 2.55. It also gave a PBM binding z-score [10] of 1.56, a PBM binding z-score [11] of 1.43 and a PBM binding z-score [12] of 2.57. For the same sequence, the PBM binding z-score [13] was 2.53, the PBM binding z-score [14] was 1.4 and the PBM binding z-score [15] was 3.24.
